Source: PubChem BioAssay (NCATS)
Results filed as inconclusive are left out. Entries that show only a call come without a potency. Active and inactive are the calls of the source. Unless noted, the call rests on the fitted dose curve; in most records, active means well fitted curve in the direction sought with a large enough effect; inconclusive means small, poorly fitted or top-dose-only effect, or another doubt; inactive means no such curve, though single readings can be large; an effect the other way counts as inactive or inconclusive.

Tests used:
[1] = High Content Imaging Cell-Based qHTS for Inhibitors of the mTORC1 Signaling Pathway in MEF Cells (AID 2667);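 further: Tsc2-/- p53-/- MEFs stably re-expressing wild-type Tsc2 exposed 24 h; series mostly up to about 38 µM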
In short: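 Fixed-cell imaging of phospho-S6 (Ser235/236, Alexa-488) after 24 hrs of compound treatment at 37 degree Celsius. Signal was normalized to Hoechst, and thresholds from the highest and lowest wells split cells into % active versus % non-active.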

[2] = Cytometry Cell-Based qHTS for Inhibitors of the mTORC1 Signaling Pathway in MEF cells (AID 2668);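 further: Tsc2-/- p53-/- mouse embryonic fibroblasts stably re-expressing wild-type Tsc2; percent cells positive for phospho-rpS6 Ser235/236 relative to propidium iodide stain; series mostly up to about 38 µM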
In short: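 Read-out: phospho-rpS6 Ser235/236 immunofluorescence normalized to propidium iodide intensity, scored as % active cells against a rapamycin (7.5 nM) threshold. Cells: Tsc2-/-, p53-/- MEFs stably expressing WT Tsc2, compound-treated 24 hrs at 37 degree Celsius.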

[3] = target: Ubiquitin carboxyl-terminal hydrolase 2 (Homo sapiens) (UniProt O75604); test: qHTS Validation Assay for Inhibitors of Ubiquitin-specific Protease USP2a Using CHOP2 as the Reporter (AID 463106)
In short: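 Inhibition is expressed relative to NEM as the full-inhibition control, with concentration-response curves classed by fit quality, magnitude and activity. Enzyme (USP2 core, 10nM) meets 25nM Ub-CHOP2 after compound preincubation; readings are taken at 60min.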

[4] = target: DNA polymerase III PolC-type (Bacillus subtilis (strain 168)) (UniProt P13267); test: qHTS Validation Assay for the Inhibitors of DNA Replication in Gram-Positive Bacteria (AID 485295);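 further: reconstituted holoenzyme with PolC plus beta clamp SSB and primase; PicoGreen fluorescence of double-stranded DNA made on primed circular M13 template; series mostly up to about 57 µM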
In short: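 PicoGreen fluorescence (ex 480–485/em 535–540 nm) reports dsDNA synthesized on ssM13Gori template with dNTPs/NTPs. Enzyme: holoenzyme rebuilt from purified PolC, beta subunit, SSB and primase. Compound preincubated before substrate addition; RT throughout.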

[5] = target: Tumor susceptibility gene 101 protein (Homo sapiens) (UniProt Q99816); test: qHTS Validation Assay for Iinhibitors of HIV-1 Budding by Blocking the Interaction of PTAP/TSG101 (AID 485342; calls by dose curve)
In short: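 FP read-out: FITC-PTAP peptide, 50 nM final, binding Tsg101 binding domain, 10 uM final; 20 min r.t.; 10 mM HEPES pH 7.5, 0.15 M NaCl, 0.01% Tween 20, 3 mM EDTA, 0.1 mM TCEP.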

[6] = qHTS Validation Assay to Find Inhibitors of Chronic Active B-Cell Receptor Signaling (AID 485345; active means well fitted curve in the direction sought with a large enough effect in the main read-out, with a control signal flat, not every such curve was filed as active)
In short: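 TMD8 ABC-DLBCL cells with dox-inducible green luciferase–IκBα fusion and red native luciferase; compounds 46 uM–3 nM, 4 h at 37C with doxycycline in 0.5% FBS IMDM. Green/red ratio normalized to basal and 10 uM MG-132.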

[7] = target: Beta-2 adrenergic receptor (Homo sapiens) (UniProt P07550); test: qHTS validation assay of beta-arrestin-biased ligands of beta2-adrenergic receptor (AID 485366)
In short: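 Compound series up to 46 microM applied to beta2-AR/beta-arrestin Tango cells, 18 hr, 37 degrees C, 5% CO2. Read-out: tTA-driven luciferase luminescence, converted to %Activity; concentration-response curves assigned curve classes.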

[8] = target: Thioredoxin reductase 1, cytoplasmic (Rattus norvegicus) (UniProt O89049); test: qHTS Assay for Substrates of Mammalian Selenoprotein Thioredoxin Reductase 1 (TrxR1) (AID 488772);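 further: series mostly up to about 57 µM; a drop in NADPH fluorescence below the no-compound background marks a TrxR1 substrate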
In short: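 In this dual-purpose format, potential substrates are identified from the first fluorescence read after selenite addition, not from the 8-minute delta. Rat enzyme is preincubated with NADPH and then with compound at ~22 deg C.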

[9] = target: Thioredoxin reductase 1, cytoplasmic (Rattus norvegicus) (UniProt O89049); test: qHTS Assay for Inhibitors of Mammalian Selenoprotein Thioredoxin Reductase 1 (TrxR1) (AID 488773); settings: Potency: inhibition; further: nearly all actives have a fitted effect of over 40% in size; further: potency means the concentration at half of the fitted maximal effect
In short: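 Inhibition is scored from the loss of NADPH fluorescence between first and last reads of an 8-min kinetic run. Selenite (400 uM) was the substrate, added after 15 min compound preincubation at room temperature.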

[10] = target: Flap endonuclease 1 (Homo sapiens) (UniProt P39748); test: qHTS Validation Assay for the Inhibitors of Human Flap endonuclease 1 (FEN1) (AID 488816)
In short: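 Steps: add FEN1 (10 nM reagent) or buffer only; pin compounds; hold 15 min at room temperature; start with substrate, 50 nM final; read at 0 and 15 min; correct, normalize and fit a four-parameter Hill curve.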

[11] = target: Methanococcus maripaludis chaperonin (MmCpn) (UniProt Q6LX38); test: High-Throughput Screening for Modulators of Cytosolic Chaperonin Activity: MmCpn Primary Screen (AID 488978);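 further: 50 nM MmCpn enzyme hydrolysing 30 µM ATP at 37 °C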
In short: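 ADP formation read by HTRF Transcreener, 665/590 nm emission after 320 nm excitation. Enzyme: archaeal chaperonin at 50 nM final; substrate ATP 30 uM final; 10 min, 37C, after 5 min compound preincubation at RT.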

[12] = target: D(1A) dopamine receptor (Homo sapiens) (UniProt P21728); test: HTS Assay for Allosteric Agonists of the Human D1 Dopamine Receptor: Primary Screen for Agonists (AID 488981); further: potency means the concentration at half of the fitted maximal effect
In short: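 Tetracycline-induced HEK293 T-REx cells force-coupled to calcium signalling were incubated overnight at 30 C and dye-loaded at room temperature. Calcium flux over 180 s after compound addition flagged agonists; a further 180 s read after EC20 dopamine flagged potentiators.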

[13] = Quantitative high throughput screen for delayed death inhibitors of the malarial parasite plastid, 48 hour incubation (AID 488752); further: nearly all actives have a fitted effect of over 65% in size; further: potency means the concentration at half of the fitted maximal effect
In short: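 Luciferase-expressing P. falciparum in RBCs, 2% Hct, 0.1% parasitemia final; RPMI 1640 + 0.5% Albumax; 48 h, 37 C, 5% CO2; luminescence readout, signal drop = growth inhibition.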

[14] = target: M-phase phosphoprotein 8 (Homo sapiens) (UniProt Q99549); test: qHTS Validation Assay for Inhibitors for MPP8 Chromodomain Interactions with Methylated Histone Tails (AID 488949); further: nearly all actives have a fitted effect of over 55% in size; further: potency means the concentration at half of the fitted maximal effect
In short: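 AlphaScreen read-out: streptavidin donor and nickel chelate acceptor beads (final 10 ug/mL), 30 min in the dark at RT. Complex of 50 nM MPP8 and 50 nM b-H3(1-18)K9me3 peptide had been exposed to compounds for 30 min beforehand.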

[15] = target: Chromobox protein homolog 1 (Homo sapiens) (UniProt P83916); test: qHTS Validation Assay for Inhibitors of HP1-beta Chromodomain Interactions with Methylated Histone Tails (AID 488953); further: nearly all actives have a fitted effect of over 50% in size; further: potency means the concentration at half of the fitted maximal effect
In short: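 AlphaScreen proximity readout: streptavidin donor and Ni-chelate acceptor beads, 10 ug/mL final, 30 min dark, RT. Complex of 50 nM HP1-beta and 50 nM b-H3(1-18)K9me3 formed 30 min, then compound-treated 30 min; PBS pH 7.4/0.01% Tween-20.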

[16] = target: Transient receptor potential cation channel subfamily V member 1 (Homo sapiens) (UniProt Q8NER1); test: HTS Assay for Compounds that Act as Enhancers of the Vanilloid Receptor 1 (AID 488979)
In short: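 TRPV1-expressing cells loaded with Fluo-8 calcium dye; compounds added and calcium influx read kinetically for 3 min (agonist phase), then capsaicin at EC20 added and read 2 min more for enhancement. Fluorescence ex 480/em 520 nm.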

[17] = target: Thyrotropin receptor (Homo sapiens) (UniProt P16473); test: qHTS Assay for Antagonists of the Thyroid Stimulating Hormone Receptor (AID 488980); further: series mostly up to about 58 µM
In short: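 TSHR-HEK293 cells; 70 uM RO 20-1724 PDE inhibitor; compound + EC80 TSH (4 nM final); anti-cAMP cryptate antibody/cAMP-d2 in lysis buffer, 30 min RT; HTRF 665/620 nm read.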

[18] = Quantitative high throughput screen for delayed death inhibitors of the malarial parasite plastid, 96 hour incubation (AID 488745); further: nearly all actives have a fitted effect of over 70% in size; further: potency means the concentration at half of the fitted maximal effect
In short: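 Luciferase-expressing P. falciparum, infected RBCs 2% Hct/0.1% parasitemia (final); 96 h cpd exposure, 37 C, 5% CO2; RPMI 1640 + 0.5% Albumax, bicarbonate, gentamycin. Readout: luminescence loss = growth inhibition.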

[19] = target: ATP-dependent 6-phosphofructokinase (Trypanosoma brucei brucei) (UniProt O15648); test: qHTS Validation Assay to Find Inhibitors of T. brucei phosphofructokinase (AID 485368); further: potency means the concentration at half of the fitted maximal effect
In short: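 qHTS format, up to 57 uM. PFK 1.25 nM; F6P 0.5 mM; ATP 0.1 mM; 5 mM MgCl2, 0.01% Tween20, 0.1% BSA; 0.1 M TEA pH 8.0; 45 min RT; ADP-Glo readout; no-enzyme control = full inhibition.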

Chain of DNA polymerase III PolC-type (Bacillus subtilis (strain 168)) (P13267 whole entry, looked up): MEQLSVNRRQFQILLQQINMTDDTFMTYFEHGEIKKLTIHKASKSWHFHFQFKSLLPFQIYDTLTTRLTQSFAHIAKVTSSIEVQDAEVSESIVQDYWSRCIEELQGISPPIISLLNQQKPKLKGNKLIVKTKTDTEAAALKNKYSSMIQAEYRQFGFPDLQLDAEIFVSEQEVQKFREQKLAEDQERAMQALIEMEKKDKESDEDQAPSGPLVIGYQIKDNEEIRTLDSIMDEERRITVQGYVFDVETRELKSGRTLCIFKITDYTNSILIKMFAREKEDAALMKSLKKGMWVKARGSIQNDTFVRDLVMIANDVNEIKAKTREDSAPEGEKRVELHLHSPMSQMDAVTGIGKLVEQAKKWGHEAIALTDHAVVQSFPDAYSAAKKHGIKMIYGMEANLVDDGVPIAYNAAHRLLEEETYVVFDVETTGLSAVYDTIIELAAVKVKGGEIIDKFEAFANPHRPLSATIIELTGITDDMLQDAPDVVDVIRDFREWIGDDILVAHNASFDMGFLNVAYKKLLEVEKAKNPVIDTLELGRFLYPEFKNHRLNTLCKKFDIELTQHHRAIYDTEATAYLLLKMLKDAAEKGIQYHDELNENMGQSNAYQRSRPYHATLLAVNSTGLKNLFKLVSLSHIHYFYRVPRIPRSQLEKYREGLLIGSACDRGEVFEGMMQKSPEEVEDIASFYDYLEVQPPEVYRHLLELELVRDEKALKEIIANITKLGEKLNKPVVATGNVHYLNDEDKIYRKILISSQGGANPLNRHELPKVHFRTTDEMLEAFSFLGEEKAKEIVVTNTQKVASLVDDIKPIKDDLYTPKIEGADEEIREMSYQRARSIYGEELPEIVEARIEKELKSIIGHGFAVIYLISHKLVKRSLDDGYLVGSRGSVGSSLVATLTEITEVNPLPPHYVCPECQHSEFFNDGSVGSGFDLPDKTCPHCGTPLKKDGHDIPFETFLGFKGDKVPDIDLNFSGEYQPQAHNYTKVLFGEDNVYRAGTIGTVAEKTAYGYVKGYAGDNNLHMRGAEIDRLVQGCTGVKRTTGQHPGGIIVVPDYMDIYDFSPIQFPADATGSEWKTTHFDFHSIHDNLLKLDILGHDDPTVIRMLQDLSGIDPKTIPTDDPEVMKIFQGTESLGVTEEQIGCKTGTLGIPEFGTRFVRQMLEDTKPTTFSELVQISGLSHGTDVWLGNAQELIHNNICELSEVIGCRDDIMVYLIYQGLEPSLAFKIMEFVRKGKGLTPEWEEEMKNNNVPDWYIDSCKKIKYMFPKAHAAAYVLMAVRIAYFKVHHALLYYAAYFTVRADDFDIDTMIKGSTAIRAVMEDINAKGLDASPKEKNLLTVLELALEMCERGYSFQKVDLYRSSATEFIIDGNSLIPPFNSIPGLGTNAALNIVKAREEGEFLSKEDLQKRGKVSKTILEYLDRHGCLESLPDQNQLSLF
Chain of Transient receptor potential cation channel subfamily V member 1 (Homo sapiens) (Q8NER1 whole entry, looked up): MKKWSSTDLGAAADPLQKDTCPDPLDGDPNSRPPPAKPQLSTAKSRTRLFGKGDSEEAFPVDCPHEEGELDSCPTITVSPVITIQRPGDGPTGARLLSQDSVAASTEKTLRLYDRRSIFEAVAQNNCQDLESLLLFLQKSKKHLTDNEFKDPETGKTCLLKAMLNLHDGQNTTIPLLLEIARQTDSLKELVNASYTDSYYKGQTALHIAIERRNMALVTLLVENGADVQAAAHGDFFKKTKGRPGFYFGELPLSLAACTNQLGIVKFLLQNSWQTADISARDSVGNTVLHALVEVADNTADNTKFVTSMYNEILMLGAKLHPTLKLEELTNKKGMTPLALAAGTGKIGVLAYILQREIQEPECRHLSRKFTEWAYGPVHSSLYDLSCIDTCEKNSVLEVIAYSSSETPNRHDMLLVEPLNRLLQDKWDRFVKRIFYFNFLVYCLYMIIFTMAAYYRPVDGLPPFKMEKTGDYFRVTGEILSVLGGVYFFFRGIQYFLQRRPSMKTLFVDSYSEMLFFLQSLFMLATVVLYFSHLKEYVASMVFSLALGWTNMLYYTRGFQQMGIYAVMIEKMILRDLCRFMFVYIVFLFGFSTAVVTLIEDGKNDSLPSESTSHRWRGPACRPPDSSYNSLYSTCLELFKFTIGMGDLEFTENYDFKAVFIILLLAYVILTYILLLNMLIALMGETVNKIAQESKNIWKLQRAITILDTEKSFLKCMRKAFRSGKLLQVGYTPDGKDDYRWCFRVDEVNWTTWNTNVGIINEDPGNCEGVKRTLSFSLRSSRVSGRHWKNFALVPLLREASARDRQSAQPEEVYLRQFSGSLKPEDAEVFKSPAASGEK
Chain of D(1A) dopamine receptor (Homo sapiens) (P21728 whole entry, looked up): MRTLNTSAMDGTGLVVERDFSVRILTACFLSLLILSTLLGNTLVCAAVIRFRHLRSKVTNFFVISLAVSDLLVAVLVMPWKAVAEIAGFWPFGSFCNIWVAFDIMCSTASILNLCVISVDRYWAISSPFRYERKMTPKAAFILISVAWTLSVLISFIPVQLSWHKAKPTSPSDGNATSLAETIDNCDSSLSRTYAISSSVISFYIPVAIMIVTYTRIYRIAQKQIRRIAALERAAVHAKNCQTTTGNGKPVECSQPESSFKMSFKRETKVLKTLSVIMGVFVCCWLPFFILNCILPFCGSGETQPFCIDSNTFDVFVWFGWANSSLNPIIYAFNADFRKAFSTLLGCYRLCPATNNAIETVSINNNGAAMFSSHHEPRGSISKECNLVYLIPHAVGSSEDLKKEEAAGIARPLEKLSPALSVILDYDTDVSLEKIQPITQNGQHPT
Chain of Beta-2 adrenergic receptor (Homo sapiens) (P07550 whole entry, looked up): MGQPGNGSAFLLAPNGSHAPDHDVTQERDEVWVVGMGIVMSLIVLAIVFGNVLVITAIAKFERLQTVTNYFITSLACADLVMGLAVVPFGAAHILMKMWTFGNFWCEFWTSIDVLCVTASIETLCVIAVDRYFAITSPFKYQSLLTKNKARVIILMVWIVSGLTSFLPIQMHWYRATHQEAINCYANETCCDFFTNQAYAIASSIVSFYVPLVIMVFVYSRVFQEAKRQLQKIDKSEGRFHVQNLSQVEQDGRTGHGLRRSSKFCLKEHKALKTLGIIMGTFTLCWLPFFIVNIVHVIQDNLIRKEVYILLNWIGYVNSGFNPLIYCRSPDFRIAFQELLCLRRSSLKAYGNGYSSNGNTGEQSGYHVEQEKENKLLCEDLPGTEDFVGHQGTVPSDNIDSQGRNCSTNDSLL
Chain of Thioredoxin reductase 1, cytoplasmic (Rattus norvegicus) (O89049 whole entry, looked up): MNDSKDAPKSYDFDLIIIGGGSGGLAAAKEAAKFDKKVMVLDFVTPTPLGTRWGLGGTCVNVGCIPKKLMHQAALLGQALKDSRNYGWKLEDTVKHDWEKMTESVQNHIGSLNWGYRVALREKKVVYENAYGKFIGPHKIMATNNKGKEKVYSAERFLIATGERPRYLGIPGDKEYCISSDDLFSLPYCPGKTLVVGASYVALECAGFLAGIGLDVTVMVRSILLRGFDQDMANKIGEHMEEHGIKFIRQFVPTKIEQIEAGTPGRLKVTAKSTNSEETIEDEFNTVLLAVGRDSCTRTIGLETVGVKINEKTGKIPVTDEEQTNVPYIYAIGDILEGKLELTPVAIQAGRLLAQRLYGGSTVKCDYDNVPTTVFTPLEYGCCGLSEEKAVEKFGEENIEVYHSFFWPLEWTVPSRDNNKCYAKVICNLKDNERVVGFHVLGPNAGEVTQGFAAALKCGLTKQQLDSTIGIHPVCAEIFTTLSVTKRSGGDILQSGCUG
Chain of Ubiquitin carboxyl-terminal hydrolase 2 (Homo sapiens) (O75604 whole entry, looked up): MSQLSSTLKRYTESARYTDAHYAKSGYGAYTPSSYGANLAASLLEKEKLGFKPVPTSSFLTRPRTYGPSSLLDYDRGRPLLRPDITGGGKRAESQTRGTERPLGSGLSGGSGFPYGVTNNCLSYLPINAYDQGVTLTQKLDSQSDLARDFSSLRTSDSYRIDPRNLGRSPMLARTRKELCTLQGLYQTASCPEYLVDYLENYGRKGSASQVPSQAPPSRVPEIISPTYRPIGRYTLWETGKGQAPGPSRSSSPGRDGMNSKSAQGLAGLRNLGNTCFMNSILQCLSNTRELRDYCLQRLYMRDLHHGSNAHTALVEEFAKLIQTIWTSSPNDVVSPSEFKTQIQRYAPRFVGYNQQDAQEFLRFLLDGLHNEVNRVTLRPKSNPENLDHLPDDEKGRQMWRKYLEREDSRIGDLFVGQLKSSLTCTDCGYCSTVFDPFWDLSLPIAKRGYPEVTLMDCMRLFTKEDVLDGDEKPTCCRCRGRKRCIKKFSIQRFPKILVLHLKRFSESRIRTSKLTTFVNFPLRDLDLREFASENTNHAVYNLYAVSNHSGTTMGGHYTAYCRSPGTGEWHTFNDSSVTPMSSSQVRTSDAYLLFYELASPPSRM
Chain of ATP-dependent 6-phosphofructokinase (Trypanosoma brucei brucei) (O15648 whole entry, looked up): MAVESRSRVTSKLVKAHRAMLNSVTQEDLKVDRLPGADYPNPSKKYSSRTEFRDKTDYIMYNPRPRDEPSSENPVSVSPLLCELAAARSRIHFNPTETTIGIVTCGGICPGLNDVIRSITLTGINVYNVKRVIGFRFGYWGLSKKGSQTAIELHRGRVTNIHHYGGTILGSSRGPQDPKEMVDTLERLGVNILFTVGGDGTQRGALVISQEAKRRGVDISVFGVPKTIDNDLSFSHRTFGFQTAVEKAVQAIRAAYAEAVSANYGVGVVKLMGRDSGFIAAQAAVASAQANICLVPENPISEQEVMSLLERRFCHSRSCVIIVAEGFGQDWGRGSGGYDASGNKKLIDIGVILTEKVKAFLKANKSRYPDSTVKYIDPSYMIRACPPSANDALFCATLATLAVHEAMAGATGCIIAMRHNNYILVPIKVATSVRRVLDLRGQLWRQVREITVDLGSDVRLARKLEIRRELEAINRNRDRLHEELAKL
Chain of Chromobox protein homolog 1 (Homo sapiens) (P83916 whole entry, looked up): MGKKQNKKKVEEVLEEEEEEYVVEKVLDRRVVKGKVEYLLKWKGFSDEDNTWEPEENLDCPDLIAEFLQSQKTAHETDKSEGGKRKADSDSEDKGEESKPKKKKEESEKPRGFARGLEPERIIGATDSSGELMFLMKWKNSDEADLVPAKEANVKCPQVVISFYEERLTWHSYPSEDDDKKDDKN

SMILES	Potency [1]	Potency [2]	Potency [3]	Potency [4]	outcome [5]	outcome [6]	outcome [7]	Potency [8]	Potency [9]	Potency [10]	outcome [11]	Potency [12]	Potency [13]	Potency [14]	Potency [15]	outcome [16]	outcome [17]	Potency [18]	Potency [19]
CO/S(=N\S(=O)(=O)c1ccc(Cl)cc1)c1ccc([N+](=O)[O-])cc1 (stereo not drawn)	inactive	inactive	inactive	inactive	inactive	inactive	inactive	inactive	inactive	inactive	inactive	inactive							
NCCCS(=O)(=O)O	inactive	inactive	inactive	inactive	inactive	inactive	inactive	inactive		inactive	inactive	inactive	inactive	inactive	inactive	inactive	inactive		
CCCN(CC1CC1)c1nc(C)nc(Nc2c(Cl)cc(Cl)cc2Cl)c1Cl	inactive	inactive	inactive	inactive	inactive	inactive	inactive	inactive	inactive	inactive	inactive	inactive	2.62 µM (active)		inactive	inactive	inactive	2.33 µM (active)	
Brc1c(Br)c(Br)c2n[nH]nc2c1Br	inactive	inactive	inactive	inactive	inactive		inactive	inactive	inactive		inactive	inactive	inactive			inactive	inactive	inactive	
O=C(O)CC1CC(c2ccccc2)=NO1 (stereo not drawn)	inactive	inactive	inactive	inactive	inactive	inactive	inactive	inactive	inactive		inactive	inactive		inactive	inactive				
COc1ccc(NC(=O)/C=C/c2ccc(Cl)cc2)cc1	inactive	inactive	inactive	inactive	inactive		inactive	inactive	inactive	inactive	inactive			inactive		inactive	inactive		inactive
Cc1nc2sccn2c(=O)c1CCN1CCC(=C(c2ccccc2)c2ccc(F)cc2)CC1	inactive	inactive	inactive	inactive	inactive	inactive	inactive	inactive	inactive	inactive	inactive								
CN1CCc2cccc3c2C1Cc1ccc(O)c(O)c1-3 (stereo not drawn)	inactive	inactive	inactive	inactive	inactive		inactive	inactive	9.47 µM (active)		inactive	inactive		20 µM (active)		inactive	inactive		12 µM (active)
Nc1nc(Cl)nc2c1ncn2[C@@H]1O[C@H](CO)[C@@H](O)[C@H]1O	inactive	inactive	inactive	inactive	inactive		inactive	inactive	inactive	inactive	inactive	inactive		inactive	inactive				inactive
NC(=S)c1ccc[n+]([C@@H]2O[C@@H](COP(=O)([O-])OP(=O)(O)OC[C@H]3O[C@@H](n4cnc5c(N)ncnc54)[C@H](OP(=O)(O)O)[C@@H]3O)C(O)C2O)c1 (stereo partly drawn)	inactive	inactive	inactive	inactive	inactive		inactive	inactive	inactive	inactive	inactive			inactive	89.1 µM (active)				inactive
CNc1ncnc2c1ncn2[C@@H]1O[C@H](CO)[C@@H](O)[C@H]1O	inactive	inactive	inactive	inactive	inactive		inactive	inactive	inactive	inactive	inactive	inactive		inactive	inactive				
NC[C@H]1O[C@@H](n2cnc3c(N)ncnc32)[C@H](O)[C@@H]1O	inactive	inactive	inactive		inactive		inactive	inactive	inactive	inactive	inactive			inactive	inactive				inactive
Cc1ccc(S(=O)(=O)/C=C/C#N)cc1	inactive		inactive	inactive	inactive		inactive	inactive	0.238 µM (active)	inactive	inactive	inactive		inactive	39.8 µM (active)				
Cn1cc(C2=C(c3ccc(Cl)cc3Cl)C(=O)NC2=O)c2ccccc21	inactive	inactive		inactive	inactive		inactive	inactive	inactive	inactive	inactive	14.1 µM (active)	inactive	inactive	inactive		inactive	inactive	inactive
N#C/C(=C\c1ccc(-c2cc(Cl)ccc2Cl)o1)C(=O)Nc1cccc2ncccc12	inactive	inactive	inactive	inactive	inactive		inactive	inactive		inactive	inactive	inactive		inactive	inactive				
